# Laboratory results as given in PubChem BioAssay AID720541 (National Center for Advancing Translational Sciences (NCATS), 2013).
# The campaign covered roughly 1,300 compounds. About 420 (32%) were called active. Not shown: some 32% with an inconclusive outcome. Calls follow the shape of the dose curve; as a rule, active = well fitted inhibition curve with a large enough effect; inconclusive = small, poorly fitted or top-dose-only effect; inactive = no such curve, though single readings can be large or run the other way. The list shows a part of the results.
# Target: C-terminal-binding protein 1 (Homo sapiens) (UniProt Q13363)
# Assay: qHTS for Inhibitors of the Phosphatase Activity of Eya2: Carboxyl-terminal binding protein (CtBP) Counterscreen for Cherry-picked Compounds; also: nearly all actives have a fitted effect of over 65% in size
# Settings: purified protein-protein binding, AlphaScreen, 3 h; series mostly up to 46.1 µM; activity change, negative = inhibition: at the top concentration
# How it was run: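 Cherry-picked compounds (final 2.5 nM–46 uM) were incubated 2 h at RT with 25 nM CtBP-6xHIS and 25 nM GST-E1A. Alpha beads (20 ug/mL) were then added for 1 h, light-protected; DMSO and E1A peptide inhibitor wells set the normalization.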
# % is scaled to controls: 0 for no effect and ±100 for the full control effect; potency is read from the fitted curve at half-maximal effect.
SMILES,"activity change, negative = inhibition",Potency
COc1ccc(CN(CCN(C)C)c2ccccn2)cc1,5.67% (inactive),–
CN1C=C/C(=C\c2cc[n+](C)c3ccccc23)c2ccccc21,–,15.1 µM (active)
CN(C)c1ccc(/C=C2\C=Cc3ccccc32)cc1,–,8.49 µM (active)
COc1ccccc1/C=C/C(=O)Oc1cccc2cccnc12,–,3.38 µM (active)
O=C(COC(=O)c1n[nH]c(=O)c2ccccc12)Nc1cccc(S(=O)(=O)N2CCOCC2)c1,-14% (inactive),–
O=C(O)c1ccc2c(=O)n3cc(C(=O)c4ccccc4O)cc(Cl)c3nc2c1,–,12 µM (active)
Cc1cc2oc(C(=O)N(Cc3ccc(N(C)C)cc3)CC3CCCO3)c(C)c2cc1C (configuration not stated),-65.1% (inactive),–
COc1ccc(C(NC(C)=O)c2ccc3cccnc3c2O)cc1OC (configuration not stated),–,1.35 µM (active)
Cc1nc(-n2[nH]c3c(c2=O)CCCC3)[nH]c(=O)c1Cc1ccccc1,–,13.5 µM (active)
Nc1n[nH]c2cc(=O)n(-c3ccc(Cl)cc3)nc12,-21.1% (inactive),–
O=C(CSc1nc2ccccc2n1CCc1ccccc1)c1ccc(O)c(O)c1,-27.5% (inactive),–
COCCN(Cc1cc2cc3c(cc2nc1Cl)OCO3)C(=O)Nc1ccc(OC)cc1,13.9% (inactive),–
COc1cc(N=c2oc3c(C)ncc(CO)c3cc2C(N)=O)cc(OC)c1OC,–,4.78 µM (active)
COc1ccccc1NC(=O)CCCCCN1C(=O)c2cccc3cccc(c23)C1=O,-5.32% (inactive),–
CN(C)c1ccc(/C=C2\C(Cl)=Cc3ccccc32)cc1,–,6.75 µM (active)
COC(=O)c1c(-c2ccc3ccccc3c2)csc1NC(=O)Cc1ccc(OC)c(OC)c1,-22.9% (inactive),–
CCOC(=O)C1CCN(C2=C(NS(=O)(=O)c3ccc(Br)cc3)C(=O)c3ccccc3C2=O)CC1,–,5.36 µM (active)
O=C1c2cccc(Sc3ccccc3)c2C(=O)c2c(Sc3ccccc3)cccc21,–,3.79 µM (active)
COc1ccc(-n2nc(C)cc2Nc2ccccc2C(=O)O)cc1,–,7.57 µM (active)
Cn1ccc2c(N3CCCC3)cc3c(c21)C1CCC3C1 (configuration not stated),–,15.1 µM (active)
O=C(NNC(=O)c1cc2cc(Br)ccc2oc1=O)c1ccc(O)cc1,24.4% (inactive),–
COc1cccc(/C=N/N2C(=O)CSC2=S)c1O,–,1.2 µM (active)
Nc1nc2c(c(=O)[nH]1)C(c1cccc3ccccc13)C1=C(N2)c2ccccc2C1=O (configuration not stated),–,4.26 µM (active)
NC(=O)c1nc(C(=O)N2CCCCC2)c2ccccc2n1,4.22% (inactive),–
CCOC(=O)N1CCN(S(=O)(=O)c2ccc(C(=O)NNc3nc4ccc(Cl)cc4s3)cc2)CC1,-11.8% (inactive),–

SMILES,"activity change, negative = inhibition",Potency
CC(C)C(=O)NC(c1ccc(Cl)cc1Cl)c1ccc2cccnc2c1O (configuration not stated),–,5.36 µM (active)
O=C(c1cccc(-n2cccc2)c1)N1CCN(S(=O)(=O)c2ccccc2)CC1,-25.9% (inactive),–
CCCc1nc(N2CCN(C)CC2)c2sc(=S)n(-c3ccccc3)c2n1,-5.86% (inactive),–
O=C(O)c1ccccc1-c1ccccc1C(=O)Nc1ccc2oc(=O)c3ccccc3c2c1,–,12 µM (active)
CSCc1cc(N(C)c2ccccc2)nc(-c2ccccn2)n1,–,13.5 µM (active)
CCCC[C@@]1(C2CCCC2)Cc2cc(OCC(=O)O)c(Cl)c(Cl)c2C1=O,-17.1% (inactive),–
CN(C)C1=C2C=CC=CC2/C(=C2/C=Cc3ccccc32)C=C1 (configuration not stated),–,15.1 µM (active)
COCc1cc(O)c(O)c(O)c1-c1c(COC)cc(O)c(O)c1O,37.1% (inactive),–
CCN1C(=O)/C(=C2/C=Cc3ccccc3N2CC)SC1=S,–,4.26 µM (active)
CCCc1ccc(C#N)c(SC2CC(=O)N(c3ccc(OC)cc3)C2=O)n1 (configuration not stated),-12.5% (inactive),–
COc1ccc(C(=O)Nc2nnc(-c3ccccc3)o2)cc1OC,–,19 µM (active)
CCCc1cc(=O)[nH]c(SCC(=O)Nc2ccc(C)cc2)n1,2.2% (inactive),–
COc1ccc(C(=O)CC(=O)Nc2ccc([N+](=O)[O-])cc2)cc1,-3.78% (inactive),–
c1ccc2cc(CSCc3nc4ccccc4[nH]3)ccc2c1,-16.5% (inactive),–
COc1ccc(C(NC(C)=O)c2cc(Cl)c3cccnc3c2O)cc1OC (configuration not stated),–,1.69 µM (active)
C=CCn1cccc(C(=O)Nc2ccc(N(C)C)cc2)c1=O,-23.2% (inactive),–
CCn1ccnc1CNCc1cn(-c2cc(C)ccc2C)nc1-c1ccccc1,–,8.49 µM (active)
CC(=O)Nc1ccc(NC(=O)COc2ncnc3ccccc23)cc1,23% (inactive),–
CCOC(=O)C(C)N1C(=O)S/C(=C\c2ccc(-c3ccccc3C(=O)O)o2)C1=O (configuration not stated),–,15.1 µM (active)
O=C(CSc1ncn[nH]1)N1N=C(c2ccc(Cl)cc2)CC1c1ccco1 (configuration not stated),-15.7% (inactive),–
COc1ccc(NC(=O)c2ccc(CN3CCc4ccccc4C3)cc2)c(OC)c1,-22.2% (inactive),–
CCOc1ccc(Nc2nc(N)nc(CN(C)C3CCCCC3)n2)cc1,-16.8% (inactive),–
CC1Cc2ccccc2N1NC(=O)c1ccc(Cl)c(S(N)(=O)=O)c1 (configuration not stated),3.62% (inactive),–
OCCN(Cc1cccnc1)Cc1ccccn1,–,5.36 µM (active)
CCOc1ccc(NC(=O)c2sccc2-n2cccc2)cc1,-14.2% (inactive),–

SMILES,"activity change, negative = inhibition",Potency
COc1ccc(OC)c(NC(=O)CSc2nc(-c3ccccc3)cc(=O)[nH]2)c1,-21.4% (inactive),–
COc1ccc(N2CCN(Cc3ccc(Br)s3)CC2)cc1,–,15.1 µM (active)
CCOC(=O)c1ncccc1NC(=O)CC(=O)Nc1cccnc1C(=O)OCC,–,2.39 µM (active)
Cc1cccc(N2CCN(C(=O)C3COc4ccccc4O3)CC2)c1C (configuration not stated),1.89% (inactive),–
C[N+](C)(CCCCCI)c1ccc(/C=C/c2nc3ccccc3s2)cc1,–,12 µM (active)
CN(C)c1ccc(/C=C2\C=Cc3cc(N)ccc32)cc1,–,7.57 µM (active)
Oc1[nH]c2ccccc2c1N=Nc1nc2ccccc2s1,-4.03% (inactive),–
CCOC(=O)C1=C(COC(=O)CCOc2ccccc2)NC(=O)NC1C (configuration not stated),4.16% (inactive),–
Cc1ccc(NC(=S)N2CCc3[nH]c4ccccc4c3C2)cc1,1.7% (inactive),–
COc1cc(C2C(C#N)=C(N)Oc3n[nH]c(C)c32)ccc1OC(=O)c1ccccc1 (configuration not stated),–,8.49 µM (active)
COc1cccc(-c2nnc(SCC(=O)Nc3cc(C)on3)o2)c1,–,12 µM (active)
COc1cc(CNCc2ccccn2)ccc1OCC(=O)NC1CCCCC1,-40.3% (inactive),–
CCOC(=O)N1CCC(NC(=O)c2cc3c(-c4ccccc4F)nn(C)c3s2)CC1,6.05% (inactive),–
Cc1cc(C)c(OCCCCN(C)Cc2ccccc2)c(C)c1,58.5% (inactive),–
COc1ccc(CNC(=O)C2CCN(S(=O)(=O)c3ccc4nc5c(c(C(=O)O)c4c3)CCCC5)CC2)cc1,–,12 µM (active)
N#Cc1ccc(C(=O)N2CCC3CC2c2cc(-c4ccccc4)ccc23)cc1 (configuration not stated),-9.92% (inactive),–
O=C(CSc1nnc2c(n1)[nH]c1ccccc12)Nc1ccc(S(=O)(=O)Nc2ncccn2)cc1,–,5.36 µM (active)
Cc1ccc(S(=O)(=O)N2CCOCC2)cc1NC(=O)CSc1nnc2cc(C)c3ccccc3n12,–,13.5 µM (active)
O=C(O)c1cccc(Nc2nc(-c3ccccc3)nc3ccccc23)c1,–,12 µM (active)
Cc1cccc(NC(=O)COC(=O)c2cccc3c2C(=O)c2ccccc2C3=O)c1C,-11.7% (inactive),–
CCCC(=O)NC(c1ccc(OC)c(OC)c1)c1cc(Cl)c2cccnc2c1O (configuration not stated),–,1.69 µM (active)
O=C(Nc1ccc(-c2nc3cccnc3s2)cc1)C1CCCO1 (configuration not stated),-24.7% (inactive),–
Cc1ccc(NC(=O)CSc2cccc3cccnc23)c(C)c1,–,9.53 µM (active)
CNc1nc(-c2ccc3c(c2)CCN3C(=O)c2cccc(F)c2)cs1,-25.3% (inactive),–
Cc1cc2nc(-c3ccco3)c(Cc3cccc(F)c3)n2c(C)c1Br,-24.9% (inactive),–

SMILES,"activity change, negative = inhibition",Potency
Cc1cnc(C(=O)Nc2ccccc2-c2ccc(C)o2)cn1,-9.79% (inactive),–
CCOc1cc(/C=C2\C(=N)N3N=C(CC)SC3=NC2=O)ccc1OCCOc1ccc(NC(C)=O)cc1,–,3.79 µM (active)
CN(C)CCNc1ccc2ncn3c4ccc(O)cc4c(=O)c1c23,–,1.9 µM (active)
COc1ccc(CC(CC(=O)O)C(=O)Nc2ccc(Cl)c(Cl)c2)cc1 (configuration not stated),47.3% (inactive),–
CC(C)c1ccc(C2c3[nH]c4ccccc4c3C[C@H]3C(=O)N(c4ccccc4C(=O)N4CCC[C@H]4C(=O)O)C(=O)N23)cc1 (some centres not stated),-23.3% (inactive),–
Cc1ccc(C(=O)Oc2ccc3ccc(=O)oc3c2)cc1,-3.56% (inactive),–
O=C1/C(=C/c2ccco2)SC(=S)N1c1cccnc1,–,15.1 µM (active)
O=C(O)c1c2c(nc3ccc(S(=O)(=O)N4CCC(C(=O)NC5CCCC5)CC4)cc13)CCCCC2,-4.44% (inactive),–
c1ccc2c(c1)nc(Nc1ccc(N3CCCCC3)cc1)c1nncn12,–,15.1 µM (active)
Cc1ccc(-c2nc3ccccc3s2)cc1NC(=S)NC(=O)/C=C/c1ccco1,4.31% (inactive),–
CCOC(=O)c1sc(NC(=O)CSc2nc(O)c(Cc3ccccc3)c(=O)[nH]2)nc1C,–,16.9 µM (active)
O=C(Nc1ccccc1Cl)N1CCN(c2ccc3nnc(-c4ccccc4)n3n2)CC1,–,5.36 µM (active)
CCOc1ccc(Br)cc1S(=O)(=O)NC1CC(C)(C)NC(C)(C)C1,4.5% (inactive),–
CCN(CC)C(=O)CC(c1ccc(OC)cc1)c1c(OC)cc(OC)c2ccc(=O)oc12 (configuration not stated),3.43% (inactive),–
CC(=O)Nc1ccc(S(=O)(=O)Nc2ccc(N3CCCCC3)cc2)cc1,–,8.49 µM (active)
O=C(/C=C/c1ccccc1)Oc1cccc2cccnc12,–,2.39 µM (active)
CC1C(c2ccccc2)=Nn2c(=O)n(-c3ccccc3)c(=O)n21 (configuration not stated),-4.88% (inactive),–
O=C(O)c1ccc2nc(-c3ccco3)c(-c3ccco3)nc2c1,–,7.57 µM (active)
CCOC(=O)c1cc(-c2ccc(N3CCOCC3)cc2)nn1-c1ccccc1C(=O)O,1.17% (inactive),–
CC(C)Cn1c(SC(C)C(=O)Nc2ccc(N3CCOCC3)cc2)nc2ccccc21 (configuration not stated),-22.3% (inactive),–
CC1C=CCC2C(=O)N(c3ccc(OC(=O)c4cccs4)cc3)C(=O)C12 (configuration not stated),-14.7% (inactive),–
CN1/C(=C\C=C2/SC(=S)NC2=O)C(C)(C)c2ccccc21,–,12 µM (active)
